# According to ChEMBL document CHEMBL3433997, “St. Jude Leishmania screening dataset” (2016):
# Legend:
# Type in all cases: functional
# [1] = target: Solute carrier family 2, facilitated glucose transporter member 1 (Homo sapiens) (UniProt P11166); experiment: ST_JUDE_LEISH: Cytotoxicity at 2uM final concentration against transgenic Leishmania Mexicana promastigotes LmGLUT1 that are glucose transport deficient and complemented with the human glucose transporter GLUT1. Activity is measured by DNA content using SYBR green in vitro
# Sequence of Solute carrier family 2, facilitated glucose transporter member 1 (Homo sapiens) (P11166 whole entry): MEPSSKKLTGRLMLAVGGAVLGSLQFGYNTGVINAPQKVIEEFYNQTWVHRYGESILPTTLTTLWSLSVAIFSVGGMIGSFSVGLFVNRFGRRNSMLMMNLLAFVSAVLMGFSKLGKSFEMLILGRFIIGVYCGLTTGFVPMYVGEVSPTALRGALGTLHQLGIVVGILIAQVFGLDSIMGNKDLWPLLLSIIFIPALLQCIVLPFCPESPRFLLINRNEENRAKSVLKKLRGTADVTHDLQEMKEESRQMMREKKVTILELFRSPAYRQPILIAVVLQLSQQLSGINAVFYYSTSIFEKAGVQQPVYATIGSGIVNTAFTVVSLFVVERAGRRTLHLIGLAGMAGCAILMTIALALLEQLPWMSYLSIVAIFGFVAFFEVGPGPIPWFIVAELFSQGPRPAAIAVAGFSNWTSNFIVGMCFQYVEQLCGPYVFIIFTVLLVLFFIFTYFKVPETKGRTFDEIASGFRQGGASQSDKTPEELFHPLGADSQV
# [2] = target: Hexose transporter 1 (Plasmodium falciparum) (UniProt O97467); experiment: ST_JUDE_LEISH: Cytotoxicity at 2uM final concentration against transgenic Leishmania Mexicana promastigotes LmPfHT that are glucose transport deficient and complemented with the Plasmodium falciparum hexose transporter. Activity is measured by DNA content using SYBR green in vitro
# [3] = target: Glucose transporter (Leishmania mexicana) (UniProt O61059); experiment: ST_JUDE_LEISH: Cytotoxicity at 2uM final concentration against transgenic Leishmania Mexicana promastigotes LmGT2 that are glucose transport deficient and complemented with the L. Mexicana glucose transporter 2. Activity is measured by DNA content using SYBR green in vitro
SMILES,inhibition [1],inhibition [2],inhibition [3]
Cc1cc(NC(=O)Nc2ccc3nc(C)oc3c2)c2cc(Cl)ccc2n1,3.48%,2.12%,1.38%
NC1CCCN(Cc2ccc(-c3ccc(-c4nc5ccccc5[nH]4)s3)cc2)C1 (centres undefined),8.95%,5.92%,9.09%
Cc1cccc2nc(-c3cccc(-c4cccc(NC(=O)CNc5ccc(C(N)=O)cc5)c4)c3)[nH]c12,4.73%,4.35%,3.03%
Nc1ncc(Cc2cc(Cl)c(N)c3ncccc23)c(N)n1,2.6%,2.88%,2.91%
O=C(Nc1ccc(SC(F)(F)F)cc1)Nc1ccnc2ccccc12,-1.32%,-0.22%,-2.28%
CCCC(=O)Nc1ccc(OCCCN(Cc2ccccc2C(F)(F)F)c2ccc(C#N)c(C(F)(F)F)c2)cc1,3.53%,4.53%,4.55%
CCc1nc(N)nc(N)c1-c1ccc2c(c1)CCCC2,2.54%,3.35%,2%
CCNc1cc(C(=O)N[C@@H](Cc2ccccc2)[C@H](O)CNC2(C(C)C)CCC2)cc(N2CCCCS2(=O)=O)c1,-0.22%,0.75%,-2.45%
CCCc1ccc(NC(=O)c2cccc(CN3CCCN(Cc4cccc(C#N)c4)CC3)c2)cc1,3.6%,-0.3%,1.95%
CCOc1ccc(C(C)NC(=O)Cc2ccccc2F)cc1OCC (centres undefined),3.49%,2.75%,-0.15%
CN1CCN(CC(O)CNC(=O)Nc2ccc(Cl)cc2)CC1 (centres undefined),5.3%,5.03%,2.94%
Cc1ccccc1C1CCN(C2CCC(NC(=O)/C=C/c3ccc4c(c3)OC(F)(F)O4)CC2)CC1 (centres undefined),0.14%,5.21%,2.92%
O=C1OC2(CCN(Cc3cccc(-c4ncc[nH]4)c3)CC2)CN1CCNCc1ccccc1,1.81%,1.4%,-0.76%
O=C(Cc1c[nH]cn1)Nc1ccc(-c2cccc(-c3nc4cc(C(F)(F)F)ccc4[nH]3)c2)cc1,-0.04%,0.42%,1.12%
CC(C)CNCc1ccc(-c2cccc(-c3nc4ccccc4[nH]3)c2)cc1,1.31%,9.2%,0.1%
CC(C)CNCc1cccc(-c2ccccc2CNC2CCN(Cc3ccccc3)CC2)c1,5.47%,4.95%,7.56%
Cc1cccc(C)c1CNc1cccc(-c2nc(C)c(C)[nH]2)c1,5.39%,4.77%,1.97%
Nc1nccc2ccc(-c3cccc4ncccc34)cc12,1.74%,0.04%,1.15%
CC1(C)CCC(C)(C)c2c1ccc(C1CCN(CCCCNC(=O)c3ccc(-c4ccc(Cl)cc4)cc3)CC1)c2O,2.14%,1.66%,0.11%
Cc1ccc(OCCCCONC(=O)c2ccccc2)cc1,0.84%,-1.51%,-0.14%
CCC(C)NC(=O)Cn1c2ncccc2c(=O)n1-c1ccc(C)cc1 (centres undefined),5.25%,4.88%,0.04%
COc1ccc(-c2c3c(=O)n(C)c(=O)n(C)c3c3nnc4ccccc4n23)cc1,0.81%,1.06%,1.3%

SMILES,inhibition [1],inhibition [2],inhibition [3]
CC[C@H](C)CNC(=O)c1cncc(-c2ccc(CN3CCC(N4CCCC4)CC3)cc2)c1,0.53%,0.26%,1.05%
Oc1ccc(CN2CCC(NCc3cccc(C(F)(F)F)c3)CC2)cc1,11.3%,13.7%,13.7%
N=C(N)c1ccc(NN=Cc2ccc(Oc3ccc(C(=N)N)cc3)cc2)cc1,3.43%,3.55%,0.79%
COc1ccc2nccc([C@@H](O)CN3CCC(NC(=O)c4ccc(Cl)c(OC)c4)CC3)c2c1,4.62%,7.71%,0.22%
C=Cc1c(C2CCN(CCCCNC(=O)c3ccc(-c4ccc(C#N)cc4)cc3)CC2)ccc2c1CCCC2,1.77%,4.14%,1.54%
CC(C)(C)c1ccc(S(=O)(=O)Nc2cc(Cl)ccc2Cn2ccc(N3CCNCC3)nc2=O)cc1,-1.22%,-3.39%,-1.02%
CCCOc1c(CCNCCCCNCCc2ccc3ccccc3c2OCCC)ccc2ccccc12,60.8%,13.6%,40.1%
Cn1cc(-c2ccnc3[nH]c(-c4cccc(CNC5CCC(O)CC5)c4)cc23)cn1 (centres undefined),0.39%,1.89%,3.37%
COc1ccccc1-c1csc(C(=O)NCC2CCN(Cc3ccc(C(C)(C)C)cc3)C2)c1 (centres undefined),1.44%,0.16%,0.22%
CC(CN)OCn1cnc2c(N)ncnc21 (centres undefined),0.4%,4.03%,4.83%
COc1ccc(-c2nc(NC(=O)CS(=O)(=O)c3ccc(F)cc3)sc2C)cc1,8.03%,4.52%,2.47%
CCS(=O)(=O)c1ccc(/C(=N/OC)c2ccc[nH]2)cc1,0.36%,0.06%,0.42%
Cc1cc(CNCCCCCCNCc2cccc([N+](=O)[O-])c2)ccc1O,10.5%,9.56%,9.64%
CC(C)N1CCC(N(Cc2ccc(-c3ccc(C(F)(F)F)cc3)cc2)C(=O)Cn2c(SCc3cccc(F)c3F)nc(=O)c3ccccc32)CC1,6.03%,4.99%,4.15%
Cc1cccc(CCNC(=O)c2cc(Br)cc(N3CCN(c4ccncc4)CC3)c2)c1,0.72%,2.44%,1.78%
CN(C)CCOc1ccc(-c2cc(-c3ccc(Cl)c(O)c3)c(-c3ccncc3)[nH]2)cc1,-0.18%,-0.32%,0.48%
Cc1ccc(Nc2nc(N/N=C/c3ccccc3[N+](=O)[O-])nc(Nc3ccc([N+](=O)[O-])cc3)n2)cc1C,12.9%,8.51%,5.3%
O=C(NCCN1CCCC1)N1CCCN(c2ncnc3cc(-c4ccc(Cl)cc4)sc23)CC1,0.21%,1.33%,0.08%
CN1CCN(C(C(=O)NCc2cc(Cl)cc(Cl)c2)c2ccc(NC(=O)Nc3ccccc3)cc2)CC1 (centres undefined),2.24%,1.94%,1.21%
Cn1cnc2nc(NCCc3ccccc3)nc(NCc3cccc4ccccc34)c21,0.91%,1.38%,-1.12%
Nc1nc(N)c2c(ccc3c2ccn3Cc2ccc3c(c2)OCO3)n1,97.8%,97.5%,93.7%
